PubChem BioAssay (EPA / NIEHS)
Results filed as inconclusive are left out. Active and inactive are the calls of the source. Rule for the calls: active = hit-call score of the fitted dose curve at least 0.9, where 1 is the maximum; inconclusive = response in the unintended direction; inactive = score below 0.9.

Columns and labels:
[1] = molecular target: human Vascular Endothelial Growth Factor Receptor 2 (VEGFR2), KDR (gene 3791) (UniProt P35968); experiment: NVS_ENZ_hVEGFR2: NovaScreen (NVS) Enzymatic Assay for human Vascular Endothelial Growth Factor Receptor 2 (VEGFR2) (AID 2283230)
Procedure: (§1) NVS_ENZ_hVEGFR2 is a biochemical, single-readout assay that uses extracted gene-proteins in a cell-free assay. Measurements were taken 1 hour after chemical dosing in a 384-well plate.NVS_ENZ_hVEGFR2 is one of one assay component(s) measured or calculated from the NVS_ENZ_hVEGFR2 assay. It is designed to make measurements of enzyme activity, a form of enzyme reporter, as detected with fluorescence intensity signals by Fluorescence and electrophoretic mobility shift technology.Data from the assay component NVS_ENZ_hVEGFR2 was analyzed into 1 assay endpoint. This assay endpoint, NVS_ENZ_hVEGFR2, was analyzed in the positive analysis fitting direction relative to DMSO as the negative control and baseline of activity. Using a type of enzyme reporter, loss-of-signal activity can be used to understand changes in the enzymatic activity as they relate to the gene KDR. Furthermore, this assay endpoint can be referred to as a primary readout, because this assay has produced multiple assay endpoints where this one serves a enzymatic activity function. To generalize the intended target to other relatable targets, this assay endpoint is annotated to the kinase intended target family, where the subfamily is receptor tyrosine kinase.
(§2) Binding assays used specific radioligands (tritiated, iodinated) with non-radioactive competitive displacement ligands in agonist or antagonist protocols (as indicated) and various reference compounds and inhibitors to titrate specific binding to receptors and transporters. Most enzyme assays (CYPs, kinases, phosphatases, proteases, HDACs) used recombinant protein and specific substrates (fluorescence mostly, some colorimetric and radioactive) and inhibitors, followed by a biochemical separation of substrate and product. All assays for the biochemical HTS were initially run in duplicate at a single concentration (10 uM for CYP450 assays and 25 uM for all others). Assay-chemical combinations meeting a pre-defined threshold (e.g., 30% inhibition and other criteria defined below) were then run in singleton concentration-response format with maximum concentration of 20 uM for CYPs and 50 uM for all others. Each assay was run with positive and negative controls, and concurrent controls on every plate. The follow-up (secondary) screen tested active chemical-pairs in concentration series, as well as a few additional assays not tested in the primary screen, some selected negative inactives, and several cases re-run in the concentration series for confirmatory purposes.

[2] = molecular target: sheep Cyclooxygenase-1 (Cox1), PTGS1 (gene 443551) (UniProt P05979); experiment: NVS_ENZ_oCOX1: NovaScreen (NVS) Enzymatic Assay for sheep Cyclooxygenase-1 (Cox1) (AID 2283239);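 note: actives reduce cyclooxygenase activity so potencies are for inhibitors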
Procedure: NVS_ENZ_oCOX1 is a biochemical, single-readout assay that uses extracted gene-proteins from Ovine seminal vesicles in a tissue-based cell-free assay. Measurements were taken 0.66 hour after chemical dosing in a 96-well plate.NVS_ENZ_oCOX1 is one of one assay component(s) measured or calculated from the NVS_ENZ_oCOX1 assay. It is designed to make measurements of enzyme activity, a form of enzyme reporter, as detected with absorbance signals by Colorimetric technology.Data from the assay component NVS_ENZ_oCOX1 was analyzed into 1 assay endpoint. This assay endpoint, NVS_ENZ_oCOX1, was analyzed in the positive analysis fitting direction relative to DMSO as the negative control and baseline of activity. Using a type of enzyme reporter, loss-of-signal activity can be used to understand changes in the enzymatic activity as they relate to the gene PTGS1. Furthermore, this assay endpoint can be referred to as a primary readout, because this assay has produced multiple assay endpoints where this one serves a enzymatic activity function. To generalize the intended target to other relatable targets, this assay endpoint is annotated to the oxidoreductase intended target family, where the subfamily is cyclooxygenase.
as §2, with “Assay-chemical combinations meeting a pre-defined threshold (e.g., 30% inhibition and other criteria defined below) were then run in singleton concentration-response format with maximum concentration of 20 uM for CYPs and 50 uM for all others.” left out

[3] = molecular target: Adenosine receptor A1 (Bos taurus) (UniProt P28190); experiment: NVS_GPCR_bAdoR_NonSelective: NovaScreen (NVS) G Protein-Coupled Receptor Assay for bovine Adenosine Receptor (AdoR), Non-selective Binding (AID 2283244)
Outline: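 Cell-free binding with membranes from bovine striatum: radioligand displaced by test chemical, read after 1 h by filtration and scintillation. Single-point 25 uM duplicate primary, 50 uM top concentration in follow-up curves, DMSO baseline.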

[4] = molecular target: rabbit Imidazoline 2 Central (I2C), CKB (gene 100009085) (UniProt P00567); experiment: NVS_ENZ_rabI2C: NovaScreen (NVS) Enzymatic Assay for rabbit Imidazoline 2 Central (I2C) (AID 2283228)
Outline: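 Rabbit brain membranes, cell-free; readout by filter-based scintillation counting 1.5 hours after dosing, loss of signal vs DMSO. Initial duplicate test at 25 uM, then concentration-response with 50 uM top concentration.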

[5] = tested on: bovine Angiotensin II Receptor Type 2 (AT2), gene 407157; experiment: NVS_GPCR_bAT2: NovaScreen (NVS) G Protein-Coupled Receptor Assay for bovine Angiotensin II Receptor Type 2 (AT2) (AID 2283240)
Procedure: NVS_GPCR_bAT2 is a biochemical, single-readout assay that uses extracted gene-proteins from Bovine cerebellar membranes in a tissue-based cell-free assay. Measurements were taken 1 hour after chemical dosing in a 96-well plate.NVS_GPCR_bAT2 is one of one assay component(s) measured or calculated from the NVS_GPCR_bAT2 assay. It is designed to make measurements of radioligand binding, a form of binding reporter, as detected with scintillation counting signals by Filter-based radiodetection technology.Data from the assay component NVS_GPCR_bAT2 was analyzed into 1 assay endpoint. This assay endpoint, NVS_GPCR_bAT2, was analyzed in the positive analysis fitting direction relative to DMSO as the negative control and baseline of activity. Using a type of binding reporter, loss-of-signal activity can be used to understand changes in the binding as they relate to the gene AGTR2. Furthermore, this assay endpoint can be referred to as a primary readout, because the performed assay has only produced 1 assay endpoint. To generalize the intended target to other relatable targets, this assay endpoint is annotated to the gpcr intended target family, where the subfamily is rhodopsin-like receptor. […]

[6] = molecular target: bovine Dopamine Receptor (DR), Non-selective Binding, DRD1 (gene 281125) (UniProt Q95136); experiment: NVS_GPCR_bDR_NonSelective: NovaScreen (NVS) G Protein-Coupled Receptor Assay for bovine Dopamine Receptor (DR), Non-selective Binding (AID 2283241)
Outline: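 Filter-based radioligand binding with bovine striatal membrane, incubated 1 h; DMSO as negative baseline. Initial duplicate single-point test at 25 uM preceded concentration series for actives.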

[7] = molecular target: human Vascular Endothelial Growth Factor Receptor 3 (VEGFR3), FLT4 (gene 2324) (UniProt P35916); experiment: NVS_ENZ_hVEGFR3: NovaScreen (NVS) Enzymatic Assay for human Vascular Endothelial Growth Factor Receptor 3 (VEGFR3) (AID 2283229)
Procedure: as §1, with “NVS_ENZ_hVEGFR3” for “NVS_ENZ_hVEGFR2”, “96-well plate.NVS_ENZ_hVEGFR3” for “384-well plate.NVS_ENZ_hVEGFR2”, “NVS_ENZ_hVEGFR3,” for “NVS_ENZ_hVEGFR2,”, “FLT4.” for “KDR.”
as §2

[8] = molecular target: sheep Cyclooxygenase-2 (Cox2), PTGS2 (gene 443460) (UniProt P79208); experiment: NVS_ENZ_oCOX2: NovaScreen (NVS) Enzymatic Assay for sheep Cyclooxygenase-2 (Cox2) (AID 2283231)
Outline: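 Compounds were first run at 25 uM in duplicate against tissue-extracted ovine COX-2; those passing a preset inhibition threshold went to singleton concentration-response testing with a 50 uM maximum. Read-out: absorbance at 0.66 hour.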

[9] = molecular target: rat Constitutive Nitric Oxide Synthase (CNOS), Nos1 (gene 24598) (UniProt P29476); experiment: NVS_ENZ_rCNOS: NovaScreen (NVS) Enzymatic Assay for rat Constitutive Nitric Oxide Synthase (CNOS) (AID 2283236)
Outline: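 Single 25 uM duplicate screen, then concentration series to 50 uM for chemicals meeting threshold. Rat brain membrane-derived CNOS activity detected radiometrically by filtration and scintillation counting, 1 h after compound addition; DMSO as baseline.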

[10] = molecular target: rat Catechol-O-Methyl Transferase (COMT), Comt (gene 24267) (UniProt P22734); experiment: NVS_ENZ_rCOMT: NovaScreen (NVS) Enzymatic Assay for rat Catechol-O-Methyl Transferase (COMT) (AID 2283235)
Outline: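 Rat dorsal striatum extract served as COMT source; product quantified by HPLC/spectrophotometry, read at 0 h after dosing. Primary single-concentration screen at 25 uM, followed by concentration series to a 50 uM maximum.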

Sequence of sheep Cyclooxygenase-2 (Cox2), PTGS2 (gene 443460) (P79208 whole entry, looked up): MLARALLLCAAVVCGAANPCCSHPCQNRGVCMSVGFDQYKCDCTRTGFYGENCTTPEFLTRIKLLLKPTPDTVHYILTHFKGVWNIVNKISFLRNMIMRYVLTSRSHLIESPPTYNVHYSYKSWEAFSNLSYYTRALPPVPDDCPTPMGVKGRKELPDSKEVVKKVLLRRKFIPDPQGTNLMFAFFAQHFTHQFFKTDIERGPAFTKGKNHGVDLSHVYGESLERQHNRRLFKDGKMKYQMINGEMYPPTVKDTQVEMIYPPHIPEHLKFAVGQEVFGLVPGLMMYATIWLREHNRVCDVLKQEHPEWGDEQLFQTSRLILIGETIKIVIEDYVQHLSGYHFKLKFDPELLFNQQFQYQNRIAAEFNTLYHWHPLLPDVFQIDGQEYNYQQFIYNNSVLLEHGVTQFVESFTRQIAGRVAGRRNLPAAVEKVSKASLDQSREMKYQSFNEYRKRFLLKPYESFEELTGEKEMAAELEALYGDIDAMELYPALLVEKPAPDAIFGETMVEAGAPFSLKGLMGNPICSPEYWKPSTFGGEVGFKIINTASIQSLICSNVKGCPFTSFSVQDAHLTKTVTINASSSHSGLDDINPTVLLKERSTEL
Sequence of sheep Cyclooxygenase-1 (Cox1), PTGS1 (gene 443551) (P05979 whole entry, looked up): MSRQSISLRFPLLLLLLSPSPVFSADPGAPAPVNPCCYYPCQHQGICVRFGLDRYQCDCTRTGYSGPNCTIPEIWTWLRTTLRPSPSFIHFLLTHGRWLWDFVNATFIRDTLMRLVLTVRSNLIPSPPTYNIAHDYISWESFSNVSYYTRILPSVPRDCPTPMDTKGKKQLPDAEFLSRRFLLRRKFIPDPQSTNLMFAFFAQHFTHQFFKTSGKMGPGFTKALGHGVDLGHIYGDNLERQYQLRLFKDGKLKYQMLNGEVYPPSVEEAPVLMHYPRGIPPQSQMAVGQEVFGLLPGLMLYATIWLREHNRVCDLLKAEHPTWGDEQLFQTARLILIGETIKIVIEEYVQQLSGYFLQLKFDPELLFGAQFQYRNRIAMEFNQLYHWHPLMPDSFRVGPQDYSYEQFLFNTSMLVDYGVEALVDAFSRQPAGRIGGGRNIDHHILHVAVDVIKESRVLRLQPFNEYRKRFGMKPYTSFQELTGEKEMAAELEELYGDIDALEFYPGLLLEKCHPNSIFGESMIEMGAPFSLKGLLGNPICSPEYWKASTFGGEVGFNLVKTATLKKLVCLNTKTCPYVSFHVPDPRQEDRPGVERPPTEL
Sequence of human Vascular Endothelial Growth Factor Receptor 3 (VEGFR3), FLT4 (gene 2324) (P35916 whole entry, looked up): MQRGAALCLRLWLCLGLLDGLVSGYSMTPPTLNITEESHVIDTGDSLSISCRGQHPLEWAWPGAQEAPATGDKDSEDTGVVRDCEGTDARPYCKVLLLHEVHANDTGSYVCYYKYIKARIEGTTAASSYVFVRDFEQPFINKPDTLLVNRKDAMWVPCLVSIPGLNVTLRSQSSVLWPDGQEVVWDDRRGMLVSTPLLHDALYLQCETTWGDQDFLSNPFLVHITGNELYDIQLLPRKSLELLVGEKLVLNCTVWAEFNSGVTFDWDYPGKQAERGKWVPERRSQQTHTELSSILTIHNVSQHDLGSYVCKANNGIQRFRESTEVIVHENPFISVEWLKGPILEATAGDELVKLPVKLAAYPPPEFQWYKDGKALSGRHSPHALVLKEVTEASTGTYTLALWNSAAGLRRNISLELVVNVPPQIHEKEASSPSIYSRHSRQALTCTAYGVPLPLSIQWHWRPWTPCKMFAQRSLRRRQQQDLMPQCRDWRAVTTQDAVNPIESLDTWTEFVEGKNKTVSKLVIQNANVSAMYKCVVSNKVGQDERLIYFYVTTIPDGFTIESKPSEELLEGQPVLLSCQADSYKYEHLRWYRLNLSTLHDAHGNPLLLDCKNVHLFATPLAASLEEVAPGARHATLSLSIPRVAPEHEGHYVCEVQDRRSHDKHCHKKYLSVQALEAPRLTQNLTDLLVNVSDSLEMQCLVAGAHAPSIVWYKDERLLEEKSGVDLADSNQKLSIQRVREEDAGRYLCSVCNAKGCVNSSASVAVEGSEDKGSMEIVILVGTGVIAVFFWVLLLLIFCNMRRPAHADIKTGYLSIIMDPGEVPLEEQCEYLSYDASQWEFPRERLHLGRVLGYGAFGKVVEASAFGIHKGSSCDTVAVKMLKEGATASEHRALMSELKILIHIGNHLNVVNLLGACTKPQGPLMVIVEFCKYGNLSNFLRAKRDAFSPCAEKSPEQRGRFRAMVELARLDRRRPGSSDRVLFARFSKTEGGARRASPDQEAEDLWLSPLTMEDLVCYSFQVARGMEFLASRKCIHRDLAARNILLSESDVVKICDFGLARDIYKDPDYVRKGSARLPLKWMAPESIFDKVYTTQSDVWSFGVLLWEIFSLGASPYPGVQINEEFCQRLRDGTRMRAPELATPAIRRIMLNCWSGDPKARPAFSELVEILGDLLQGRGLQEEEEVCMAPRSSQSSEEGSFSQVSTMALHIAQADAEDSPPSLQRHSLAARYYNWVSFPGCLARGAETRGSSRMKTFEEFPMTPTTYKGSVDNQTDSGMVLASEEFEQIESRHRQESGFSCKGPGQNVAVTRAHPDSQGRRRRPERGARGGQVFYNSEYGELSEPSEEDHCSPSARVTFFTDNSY
Sequence of rat Constitutive Nitric Oxide Synthase (CNOS), Nos1 (gene 24598) (P29476 whole entry, looked up): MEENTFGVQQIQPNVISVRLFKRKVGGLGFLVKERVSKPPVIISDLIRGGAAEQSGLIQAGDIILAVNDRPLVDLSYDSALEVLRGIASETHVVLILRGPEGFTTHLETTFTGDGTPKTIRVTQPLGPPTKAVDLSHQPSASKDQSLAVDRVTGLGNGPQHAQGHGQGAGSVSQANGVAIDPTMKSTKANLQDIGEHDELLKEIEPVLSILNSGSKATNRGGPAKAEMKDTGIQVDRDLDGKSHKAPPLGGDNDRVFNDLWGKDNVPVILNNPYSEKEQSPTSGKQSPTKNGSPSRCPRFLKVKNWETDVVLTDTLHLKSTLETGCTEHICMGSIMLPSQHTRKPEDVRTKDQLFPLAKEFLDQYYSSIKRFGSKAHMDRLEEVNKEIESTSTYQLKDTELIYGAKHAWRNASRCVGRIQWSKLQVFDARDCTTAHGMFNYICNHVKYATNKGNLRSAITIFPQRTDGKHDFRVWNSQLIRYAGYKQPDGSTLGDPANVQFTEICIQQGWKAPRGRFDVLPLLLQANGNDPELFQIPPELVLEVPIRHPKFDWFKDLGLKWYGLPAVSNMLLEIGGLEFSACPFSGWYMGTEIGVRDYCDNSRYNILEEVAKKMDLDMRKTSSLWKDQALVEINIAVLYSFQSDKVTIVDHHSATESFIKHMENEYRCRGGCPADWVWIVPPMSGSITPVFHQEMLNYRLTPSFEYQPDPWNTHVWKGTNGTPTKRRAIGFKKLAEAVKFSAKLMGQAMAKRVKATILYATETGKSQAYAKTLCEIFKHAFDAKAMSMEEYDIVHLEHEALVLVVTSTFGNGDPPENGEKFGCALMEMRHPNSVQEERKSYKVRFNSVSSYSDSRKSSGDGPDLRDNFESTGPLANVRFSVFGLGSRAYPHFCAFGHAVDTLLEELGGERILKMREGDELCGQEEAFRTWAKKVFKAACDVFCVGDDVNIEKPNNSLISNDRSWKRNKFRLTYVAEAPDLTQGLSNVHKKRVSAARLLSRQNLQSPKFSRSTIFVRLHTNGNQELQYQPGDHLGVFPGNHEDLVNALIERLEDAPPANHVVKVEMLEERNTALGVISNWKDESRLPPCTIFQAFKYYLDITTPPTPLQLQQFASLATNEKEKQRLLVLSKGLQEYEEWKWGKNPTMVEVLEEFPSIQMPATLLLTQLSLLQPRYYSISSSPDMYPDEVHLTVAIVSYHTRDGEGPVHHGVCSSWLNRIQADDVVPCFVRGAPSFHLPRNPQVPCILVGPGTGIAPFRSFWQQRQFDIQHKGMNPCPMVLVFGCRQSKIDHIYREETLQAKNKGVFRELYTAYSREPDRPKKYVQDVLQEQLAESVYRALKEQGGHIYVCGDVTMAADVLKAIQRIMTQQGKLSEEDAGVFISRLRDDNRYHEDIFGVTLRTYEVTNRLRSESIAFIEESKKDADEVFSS
Sequence of rabbit Imidazoline 2 Central (I2C), CKB (gene 100009085) (P00567 whole entry, looked up): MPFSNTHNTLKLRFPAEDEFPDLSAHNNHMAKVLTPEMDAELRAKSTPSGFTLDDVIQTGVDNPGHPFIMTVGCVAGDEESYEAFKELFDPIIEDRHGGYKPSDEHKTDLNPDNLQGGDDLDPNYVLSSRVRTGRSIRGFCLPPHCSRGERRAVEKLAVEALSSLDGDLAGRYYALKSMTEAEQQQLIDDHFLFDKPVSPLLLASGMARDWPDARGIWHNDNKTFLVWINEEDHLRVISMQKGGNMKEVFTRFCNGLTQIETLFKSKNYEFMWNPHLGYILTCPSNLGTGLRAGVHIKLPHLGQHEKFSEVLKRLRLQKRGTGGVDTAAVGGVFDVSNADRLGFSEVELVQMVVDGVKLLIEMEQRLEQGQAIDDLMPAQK
Sequence of Adenosine receptor A1 (Bos taurus) (P28190 whole entry, looked up): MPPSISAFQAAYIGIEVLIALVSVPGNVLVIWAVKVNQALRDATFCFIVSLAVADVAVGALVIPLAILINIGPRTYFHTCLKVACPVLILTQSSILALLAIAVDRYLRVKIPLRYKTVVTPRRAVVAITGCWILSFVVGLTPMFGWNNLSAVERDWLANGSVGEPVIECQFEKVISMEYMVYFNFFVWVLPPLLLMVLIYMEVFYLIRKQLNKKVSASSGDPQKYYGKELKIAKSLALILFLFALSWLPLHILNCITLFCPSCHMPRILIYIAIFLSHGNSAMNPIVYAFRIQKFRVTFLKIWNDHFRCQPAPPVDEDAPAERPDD
Sequence of rat Catechol-O-Methyl Transferase (COMT), Comt (gene 24267) (P22734 whole entry, looked up): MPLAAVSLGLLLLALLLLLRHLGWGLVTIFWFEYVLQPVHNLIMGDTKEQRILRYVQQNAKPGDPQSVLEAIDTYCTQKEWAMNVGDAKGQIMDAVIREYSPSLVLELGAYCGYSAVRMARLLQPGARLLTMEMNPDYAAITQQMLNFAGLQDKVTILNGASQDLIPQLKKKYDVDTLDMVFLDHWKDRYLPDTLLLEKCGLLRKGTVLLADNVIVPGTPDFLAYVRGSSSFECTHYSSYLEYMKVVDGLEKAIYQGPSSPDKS

C=CCc1cc(S(=O)(=O)c2ccc(O)c(CC=C)c2)ccc1O
AC50 [1]: 21.2 µM (active)
AC50 [2]: 1.07 µM (active)
AC50 [3]: 16.7 µM (active)

c1ccc(C(O[C@@H]2CCCN(CCc3ccc4c(c3)OCO4)C2)c2ccccc2)cc1
AC50 [4]: 4.09 µM (active)
outcome [5]: inactive
AC50 [6]: 10.6 µM (active)

Cc1nc(-c2ccccn2)ncc1C(=O)Nn1cc(C)c2cc(F)ccc21
outcome [1]: inactive
outcome [2]: inactive

CCN(CC)C(=S)SSC(=S)N(CC)CC
outcome [7]: inactive
outcome [1]: inactive
outcome [3]: inactive

OC[C@H]1O[C@@H]2O[C@H]3[C@H](O)[C@@H](O)[C@@H](O[C@H]4[C@H](O)[C@@H](O)[C@@H](O[C@H]5[C@H](O)[C@@H](O)[C@@H](O[C@H]6[C@H](O)[C@@H](O)[C@@H](O[C@H]7[C@H](O)[C@@H](O)[C@@H](O[C@H]1[C@H](O)[C@H]2O)O[C@@H]7CO)O[C@@H]6CO)O[C@@H]5CO)O[C@@H]4CO)O[C@@H]3CO
AC50 [8]: 3.51 µM (active)

COc1cc(C(C)C)c2c(c1)S(=O)(=O)N(COc1cc(=O)n3cccc(OCCN4CCCCC4)c3n1)C2=O
outcome [4]: inactive
outcome [8]: inactive

O=C(O)c1cccc(C(=O)O)c1
outcome [2]: inactive

c1ccc2ncccc2c1
AC50 [4]: 6.6 µM (active)

CCCCCCCCCCCCCCO
outcome [1]: inactive
AC50 [9]: 11.7 µM (active)

OCCNCCO
outcome [1]: inactive

O=S(=O)(O)c1ccc(N=Nc2c(O)ccc3cc(S(=O)(=O)O)ccc23)cc1
AC50 [9]: 25 µM (active)

OCc1ccccc1
AC50 [8]: 12.3 µM (active)

O=c1[nH]cnc2c1ncn2[C@H]1CC[C@@H](CO)O1
outcome [7]: inactive

O=C(N[C@H](CO)[C@H](O)c1ccc([N+](=O)[O-])cc1)C(Cl)Cl
outcome [2]: inactive

CCCCCCCC/C=C\CCCCCCCC(=O)OC[C@@H](O)[C@H]1OC[C@H](O)[C@H]1O
outcome [7]: inactive
AC50 [1]: 40.7 µM (active)
outcome [5]: inactive

CCCCC(CC)C(=O)OCCOCCOCCOC(=O)C(CC)CCCC (centres undefined)
outcome [4]: inactive
outcome [7]: inactive
AC50 [9]: 5.94 µM (active)

COS(C)(=O)=O
outcome [6]: inactive

OCCOCCOCCO
outcome [7]: inactive

Cc1ncc([C@@H](CCCCCCc2ccc3c(n2)NCCC3)CC(=O)O)cn1
outcome [7]: inactive
outcome [1]: inactive
AC50 [8]: 29 µM (active)

O=C1CN(N=Cc2ccc([N+](=O)[O-])o2)C(=O)N1
outcome [9]: inactive
outcome [2]: inactive

CCCCCCCCN(C)C
outcome [4]: inactive
outcome [9]: inactive

CCn1nc(C)c2c1C(=O)NCC(c1ccc(O)cc1)=N2
outcome [8]: inactive

Cc1nccn1-c1ccc(Sc2cccc(C3(C(N)=O)CCOCC3)c2)cc1
AC50 [4]: 9.43 µM (active)

CCCC(CCC)C(=O)O
outcome [7]: inactive

O=C(NO)C1(NS(=O)(=O)c2ccc(Oc3ccc(F)cc3)cc2)CCOCC1
outcome [7]: inactive

Cc1ccc(S(=O)(=O)NC(=O)NN2CCCCCC2)cc1
outcome [1]: inactive

O=C(O)c1cccc(C[C@@H]2COc3ccc(OCc4nc5cc(F)ccc5s4)cc3[C@@H]2O)c1
outcome [4]: inactive
outcome [9]: inactive

CC(C)C(=O)Nc1ccc([N+](=O)[O-])c(C(F)(F)F)c1
outcome [4]: inactive

OCc1c[nH]c2ccccc12
AC50 [2]: 25 µM (active)

CCCOc1ccc(S(=O)(=O)N2CCN(CC)CC2)cc1-c1nc2c(CC)n(Cc3ccccn3)nc2c(=O)[nH]1
outcome [3]: inactive

CC[C@H](C)C(=O)O[C@H]1C[C@H](O)C=C2C=C[C@H](C)[C@H](CC[C@@H](O)C[C@@H](O)CC(=O)O)[C@H]21
outcome [7]: inactive
outcome [1]: inactive
AC50 [8]: 4.48 µM (active)
outcome [10]: inactive
outcome [2]: inactive

NC(=O)N(O)[C@@H]1COc2cc(OCc3ccccc3)ccc21
AC50 [4]: 19.9 µM (active)
